According to PubChem BioAssay:
Activity calls are given as the source filed them.

System: not listed separately
Experiment: S6 kinase pathway phospho-S6 level changes – cell-based, A549, cytoblot, luminescence, serum-stimulated, primary screen (AID 1158);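 also: serum-stimulated A549 lung adenocarcinoma cells; signal is phosphorylated S6 detected by cytoblot immunostaining with HRP secondary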
Conditions: 5 h, higher = more signal
With `COc1ccc([Si](C)(C)[C@H]2[C@H](CCn3cc([C@H](O)c4ccccc4)nn3)O[C@@]3(C(=O)N(Cc4cccc(N5CCOC5=O)c4)c4ccccc43)[C@@H]2C)cc1` the z-score was 0.17.
In the case of `CN1C(=O)C2C=CC(C(O)C3=C[C@H]4C[C@@H](C3)C4(C)C)N(Nc3ccccc3)C2C1=O` (stereo partly drawn), the z-score was -0.776.
`CC(=O)NCCCC[C@@H]1NC(=O)[C@@H]2C[C@H](C(=O)NCCCCN(C)C)[C@H](c3cccc(OCCO)c3)N2C1=O` showed a z-score of -0.326.
For `COc1ccc(CCNC(=O)[C@@]2(C)c3ccccc3C(=O)N(Cc3cc(F)cc(C(F)(F)F)c3)[C@H]2c2ccc(CO)cc2)cc1`, the z-score was 0.0269.
Compound `C=CCOC(=O)[C@H]1[C@@H]2C(=O)O[C@@H](c3ccccc3)[C@@H](c3ccccc3)N2[C@@H](c2ccc(OCCOC(=O)[C@@H]3C[C@@H]4C(=O)N[C@@H](CCCC[N+](C)(C)C)C(=O)N4[C@@H]3c3ccc(O)cc3)cc2)[C@]12C(=O)Nc1ccccc12` has a z-score of 1.28.
In the case of `O=C1OCCC/C=C\[C@H]2OC34C=CCN(Cc5ccccc5)C(=O)[C@H]3N(CCCCCCO)C(=O)[C@@H]4C12` (stereo partly drawn), the z-score was 0.0169.
`C=C(CCCC)C(=O)CC[C@H](OC(C)=O)c1cccc(OCCO)c1` showed a z-score of 0.73.
`CC(C)N1C(=O)[C@@]2(Cc3ccccc31)c1ccccc1C(=O)N(C1CCCCC1)[C@H]2c1ccc(CO)cc1` gave a z-score of 0.0252.
`COCCOC(=O)N1C(=O)[C@@]2(c3cc(C#CC4(O)CCCCCC4)ccc31)[C@H](c1ccc(O)cc1)N1[C@H](c3ccccc3)[C@H](c3ccccc3)OC(=O)[C@H]1[C@@H]2C(=O)Nc1nc2ccccc2s1` gave a z-score of -0.502.
Compound `O=C1O[C@@H](c2ccccc2)[C@@H](c2ccccc2)N2[C@@H](c3ccccc3OCCO)[C@]3(C(=O)Nc4ccc(C#CC5=CCCCC5)cc43)[C@@H](C(=O)Nc3nc4ccccc4s3)[C@H]12` has a z-score of 0.653.
Compound `C=CCOC(=O)[C@@H]1[C@H]2C(=O)O[C@H](c3ccccc3)[C@H](c3ccccc3)N2[C@H](c2ccc(OCCOC(=O)[C@@H]3C[C@@H]4C(=O)N5CCC[C@H]5C(=O)N4[C@@H]3c3ccc(O)cc3)cc2)[C@@]12C(=O)Nc1ccc(I)cc12` has a z-score of 3.17.
For `C=CCNC(=O)[C@H]1[C@@H]2C(=O)O[C@@H](c3ccccc3)[C@@H](c3ccccc3)N2[C@@H](c2ccc(OCCO)cc2)[C@]12C(=O)N(C(=O)OCCOC)c1ccccc12`, the z-score was 0.182.
`COc1ccc(C(=O)O[C@H]2CC[C@]3(C)C4=C(CCC3C2(C)C)[C@]2(C)CC[C@H]([C@H](C)CCCC(C)C)[C@@]2(C)CC4)cc1` (stereo partly drawn) showed a z-score of 1.86.

Biological target: NADPH oxidase 2 (Homo sapiens) (UniProt P04839)
Sequence (P04839 whole entry, looked up): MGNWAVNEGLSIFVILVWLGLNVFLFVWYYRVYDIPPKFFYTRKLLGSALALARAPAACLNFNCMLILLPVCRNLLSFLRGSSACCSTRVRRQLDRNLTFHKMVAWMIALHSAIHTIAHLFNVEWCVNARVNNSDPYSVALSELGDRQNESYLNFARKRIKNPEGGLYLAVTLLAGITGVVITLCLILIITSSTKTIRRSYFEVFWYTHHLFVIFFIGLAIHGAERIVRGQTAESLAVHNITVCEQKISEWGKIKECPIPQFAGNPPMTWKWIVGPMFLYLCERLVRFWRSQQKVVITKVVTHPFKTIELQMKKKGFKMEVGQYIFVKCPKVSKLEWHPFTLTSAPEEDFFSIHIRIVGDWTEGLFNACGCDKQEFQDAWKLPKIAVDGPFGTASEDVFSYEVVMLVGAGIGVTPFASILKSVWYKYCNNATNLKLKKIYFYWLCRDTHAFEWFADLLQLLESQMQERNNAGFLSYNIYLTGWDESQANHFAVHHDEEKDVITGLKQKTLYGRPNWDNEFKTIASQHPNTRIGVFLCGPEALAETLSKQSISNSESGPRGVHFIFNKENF
Experiment: compounds shifting NOX2 Amplex Red fluorescence – cell-based, HEK293-NOX2, PMA-stimulated, NOX inhibitor project, primary screen (AID 1159); also: test concentration not given here
Conditions: 45 min, higher = more signal, called active from +8 up or from −8 down
With `C=CCN1C(=O)[C@]2(O[C@H](CCO)[C@@H]([Si](C)(C)c3ccc(OC)cc3)[C@@H]2C)c2cc(N3C(=O)c4cccc5cccc3c45)ccc21` the z-score was 0.924 (inactive).
In the case of `C[N+](C)(C)CCCCNC(=O)[C@H]1C[C@H]2C(=O)N[C@@H](Cc3ccccc3)C(=O)N2[C@H]1c1ccc(O)cc1`, the z-score was -2.12 (inactive).
With `COC(=O)[C@@]1(Cc2ccc(F)cc2)[C@H]2c3cc(C(=O)N4CCCC4)n(Cc4cc(C)n(C)n4)c3C[C@H]2CN1C(=O)c1ccccc1` the z-score was 1.16 (inactive).
In the case of `Cc1ccc(S[C@]2(C(=O)NCC(F)(F)F)CC(=O)N(C(C)C)[C@@H]2c2ccc(CO)cc2I)cc1`, the z-score was 1.81 (inactive).
In the case of `CO[C@H]1O[C@H](CO)[C@@H](OC(=O)Nc2ccc(Br)cc2)[C@H](OC(=O)c2cc3ccccc3[nH]2)[C@H]1OC(=O)c1cc2ccccc2[nH]1`, the z-score was -2.75 (inactive).
With `COc1ccc(CCNC(=O)[C@@]2(Sc3ccc(C)cc3)CC(=O)N(C3CCCCC3)[C@@H]2c2ccc(CO)cc2I)cc1` the z-score was 0.573 (inactive).
In the case of `CC(C)c1ccc(NN2C(C(O)c3cc(C(F)(F)F)cc(C(F)(F)F)c3)C=CC3C(=O)N(c4ccccc4)C(=O)C32)cc1` (stereo not drawn), the z-score was -1.3 (inactive).
In the case of `COc1ccc([C@H]2OC[C@@H]3CC4(CC=CC4)C(=O)N32)cc1`, the z-score was 0.777 (inactive).
With `CN1C(=O)C2C=CC(C(O)C3CC=CCC3)N(NC(=O)OC(C)(C)C)C2C1=O` (stereo not drawn) the z-score was -0.92 (inactive).
For `N#Cc1ccc(NN2C(C(O)c3c(F)cccc3Cl)C=CC3C(=O)N(c4ccccc4)C(=O)C32)cc1` (stereo not drawn), the z-score was -1.1 (inactive).
In the case of `CCOC(=O)C1=CCC(c2ccccc2)N(S(=O)(=O)CC[Si](C)(C)C)C1` (stereo not drawn), the z-score was 0.183 (inactive).
For `O=C1OCCC/C=C\[C@H]2OC34C=CCN(CCN5CCOCC5)C(=O)[C@H]3N(CCCO)C(=O)[C@@H]4C12` (stereo partly drawn), the z-score was 1.18 (inactive).
With `COc1cc2c(cc1O)C=[N+](Cc1cccc(OC(F)(F)F)c1)CC2` the z-score was -4.18 (inactive).
For `COc1ccc(C(=O)Nc2cccc(CN3C(=O)[C@]4(O[C@H](CCO)[C@@H]([Si](C)(C)c5ccc(OC)cc5)[C@@H]4C)c4ccccc43)c2)cc1`, the z-score was -6.65 (inactive).
For `CCCCCN1CC=CC23O[C@@H]4/C=C\CCCOC(=O)C4[C@H]2C(=O)N(C(CO)C(C)C)[C@@H]3C1=O` (stereo partly drawn), the z-score was 1.59 (inactive).
With `O=C1O[C@H](c2ccccc2)[C@H](c2ccccc2)N2[C@H]1[C@@H](C(=O)NC[C@H](O)c1ccccc1)[C@]1(C(=O)Nc3ccccc31)[C@H]2c1ccc(OCCO)cc1` the z-score was 1.55 (inactive).
For `CCOC(=O)[C@H]1CC=C2CC1C(=O)N1CCC[C@@H]1[C@@H]2O[Si](C)(C)C(C)(C)C` (stereo partly drawn), the z-score was 0.461 (inactive).
For `CCN(CC)c1ccc(N2CC=CC34O[C@@H]5/C=C\CCCOC(=O)C5[C@H]3C(=O)N(CCO)[C@@H]4C2=O)cc1` (stereo partly drawn), the z-score was -0.401 (inactive).
In the case of `COCCOC(=O)N1C(=O)[C@@]2(c3cc(C#CC4=CCCCC4)ccc31)[C@H](C(=O)Nc1nc3ccccc3s1)[C@H]1C(=O)O[C@H](c3ccccc3)[C@H](c3ccccc3)N1[C@@H]2c1ccc(OCCO)cc1`, the z-score was 1.01 (inactive).
For `CN1C(=O)C2C=CC(C(O)c3ccc(I)cc3)N(N3CCCCC3)C2C1=O` (stereo not drawn), the z-score was -0.229 (inactive).
For `CC1CC/C=C\[C@H]2OC34C=CCN(c5ccc(Cl)cc5)C(=O)[C@H]3N(CCO)C(=O)[C@]4(C)C2C(=O)O1` (stereo partly drawn), the z-score was 1.66 (inactive).
In the case of `COCCOC(=O)N1C(=O)[C@@]2(c3cc(C#Cc4ccc(OC)cc4)ccc31)[C@H](c1ccc(O)cc1)N1[C@H](c3ccccc3)[C@H](c3ccccc3)OC(=O)[C@H]1[C@@H]2C(=O)NC[C@H](O)c1ccccc1`, the z-score was 1.07 (inactive).
With `COc1ccc([Si](C)(C)[C@H]2[C@H](CCn3cc([C@H](O)c4ccccc4)nn3)O[C@@]3(C(=O)N(Cc4cccc(N5CCOC5=O)c4)c4ccccc43)[C@@H]2C)cc1` the z-score was 0.0189 (inactive).
In the case of `CN1C(=O)C2C=CC(C(O)C3=C[C@H]4C[C@@H](C3)C4(C)C)N(Nc3ccccc3)C2C1=O` (stereo partly drawn), the z-score was -0.945 (inactive).
For `CC(=O)NCCCC[C@@H]1NC(=O)[C@@H]2C[C@H](C(=O)NCCCCN(C)C)[C@H](c3cccc(OCCO)c3)N2C1=O`, the z-score was -0.0869 (inactive).
In the case of `COc1ccc(CCNC(=O)[C@@]2(C)c3ccccc3C(=O)N(Cc3cc(F)cc(C(F)(F)F)c3)[C@H]2c2ccc(CO)cc2)cc1`, the z-score was -1.38 (inactive).
In the case of `C=CCOC(=O)[C@H]1[C@@H]2C(=O)O[C@@H](c3ccccc3)[C@@H](c3ccccc3)N2[C@@H](c2ccc(OCCOC(=O)[C@@H]3C[C@@H]4C(=O)N[C@@H](CCCC[N+](C)(C)C)C(=O)N4[C@@H]3c3ccc(O)cc3)cc2)[C@]12C(=O)Nc1ccccc12`, the z-score was 2.42 (inactive).
For `O=C1OCCC/C=C\[C@H]2OC34C=CCN(Cc5ccccc5)C(=O)[C@H]3N(CCCCCCO)C(=O)[C@@H]4C12` (stereo partly drawn), the z-score was 1.12 (inactive).
For `C=C(CCCC)C(=O)CC[C@H](OC(C)=O)c1cccc(OCCO)c1`, the z-score was -1.94 (inactive).
For `CC(C)N1C(=O)[C@@]2(Cc3ccccc31)c1ccccc1C(=O)N(C1CCCCC1)[C@H]2c1ccc(CO)cc1`, the z-score was 0.111 (inactive).
With `COCCOC(=O)N1C(=O)[C@@]2(c3cc(C#CC4(O)CCCCCC4)ccc31)[C@H](c1ccc(O)cc1)N1[C@H](c3ccccc3)[C@H](c3ccccc3)OC(=O)[C@H]1[C@@H]2C(=O)Nc1nc2ccccc2s1` the z-score was 1.75 (inactive).
In the case of `O=C1O[C@@H](c2ccccc2)[C@@H](c2ccccc2)N2[C@@H](c3ccccc3OCCO)[C@]3(C(=O)Nc4ccc(C#CC5=CCCCC5)cc43)[C@@H](C(=O)Nc3nc4ccccc4s3)[C@H]12`, the z-score was 1.78 (inactive).
For `C=CCOC(=O)[C@@H]1[C@H]2C(=O)O[C@H](c3ccccc3)[C@H](c3ccccc3)N2[C@H](c2ccc(OCCOC(=O)[C@@H]3C[C@@H]4C(=O)N5CCC[C@H]5C(=O)N4[C@@H]3c3ccc(O)cc3)cc2)[C@@]12C(=O)Nc1ccc(I)cc12`, the z-score was 1.32 (inactive).
For `C=CCNC(=O)[C@H]1[C@@H]2C(=O)O[C@@H](c3ccccc3)[C@@H](c3ccccc3)N2[C@@H](c2ccc(OCCO)cc2)[C@]12C(=O)N(C(=O)OCCOC)c1ccccc12`, the z-score was 2.35 (inactive).
With `COc1ccc(C(=O)O[C@H]2CC[C@]3(C)C4=C(CCC3C2(C)C)[C@]2(C)CC[C@H]([C@H](C)CCCC(C)C)[C@@]2(C)CC4)cc1` (stereo partly drawn) the z-score was -0.13 (inactive).
